Bioassay records as filed in PubChem BioAssay.
Shown are actives, neighbours in structure and some others; about 19% of the full set was active somewhere.
TDP1 cell noCPT: qHTS for Inhibitors of human tyrosyl-DNA phosphodiesterase 1 (TDP1): qHTS in cells in absence of CPT; 420,000 compounds, 15% hits; DT40 Tdp1-/- hTDP1 cells, no CPT, ATP luminescence, 48 h; Potency, µM (top dose mostly 46.2 µM), inactives show top-dose activity change, negative = growth inhibition, hits mostly inhibitors; also: nearly all actives have a fitted effect of over 55% in size
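Cells were dispensed at 400 per well, compounds added by pin tool, plates incubated ≥48 hr at 37 °C, then CellTiter-Glo added for 30 min at room temperature before luminescence reading. Line: DT40 Tdp1-/- complemented with hTDP1; camptothecin omitted.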
TDP1 inh: qHTS Assay for Inhibitors of Tyrosyl-DNA Phosphodiesterase (TDP1). Tyrosyl-DNA phosphodiesterase 1 (Homo sapiens), Q9NUW8. recombinant TDP1, AlphaScreen DNA substrate cleavage. Potency, µM (doses to about 130 µM), for the others: top-dose activity change, negative = inhibition, usual class: inhibitors. 350,000 compounds, 0.28% hits; also: nearly all actives have a fitted effect of over 40% in size
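Compounds were preincubated with Tdp1 (1 nM final) for 15 min at room temperature before substrate (15 nM final) started a 5 min reaction; beads (10 ug/ml final) were then added for 10 min before AlphaScreen detection.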
DT40 TDP1 CPT: qHTS for Inhibitors of human tyrosyl-DNA phosphodiesterase 1 (TDP1): qHTS in cells in presence of CPT; chicken DT40 Tdp1-/-;hTDP1 cells + 20 nM CPT, ATP luminescence, 48 h; Potency, µM (titrated, usually from 46.2 µM), for the others: at the top dose activity change, negative = growth inhibition, actives largely listed as inhibitors; 420,000 compounds, 12% hits; AID 686979, 2013; also: nearly all actives have a fitted effect of over 55% in size
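Cell growth measured by CellTiter-Glo luminescence after a minimum 48 h, 37 C compound exposure with 20 nM CPT in Tdp1-knockout DT40 cells stably expressing hTDP1, seeded 400/well; qHTS titration format.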
RORgamma inh: qHTS for inhibitors of ROR gamma transcriptional activity; 310,000 compounds, 5.4% hits; Potency, µM (titrated, usually from 53.6 µM), for inactives: at the highest dose activity change, negative = inhibition, most hits filed as inhibitors; Nuclear receptor ROR-gamma (Mus musculus), P51450; Drosophila S2 Gal4-RORgamma UAS-luciferase reporter, 20 h; also: nearly all actives have a fitted effect of over 60% in size
Target sequence (P51450 whole entry, looked up, the tested form may be a part): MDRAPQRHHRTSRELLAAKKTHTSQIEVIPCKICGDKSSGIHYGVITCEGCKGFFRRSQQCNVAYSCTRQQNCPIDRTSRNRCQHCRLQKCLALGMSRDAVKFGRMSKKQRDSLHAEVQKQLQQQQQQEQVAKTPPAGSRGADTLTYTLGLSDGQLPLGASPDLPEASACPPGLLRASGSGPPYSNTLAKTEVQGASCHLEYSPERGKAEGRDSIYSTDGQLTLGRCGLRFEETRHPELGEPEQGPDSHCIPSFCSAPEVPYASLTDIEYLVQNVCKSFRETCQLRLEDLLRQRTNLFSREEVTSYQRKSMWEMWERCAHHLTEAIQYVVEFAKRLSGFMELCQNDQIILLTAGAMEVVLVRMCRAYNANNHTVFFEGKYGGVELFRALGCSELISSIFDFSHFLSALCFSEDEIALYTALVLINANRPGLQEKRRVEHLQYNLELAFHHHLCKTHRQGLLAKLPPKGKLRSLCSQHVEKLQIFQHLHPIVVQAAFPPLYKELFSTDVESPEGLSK
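Drosophila S2 cells stably expressing Gal4-DBD/mouse RORγ fusion under metallothionein promoter plus UAS-luciferase; compound 1 h, then 700 uM CuSO4 induction for 20 h at ambient temperature; inhibition read as reduced luminescence.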
VP16 counter: VP16 counterscreen qHTS for inhibitors of ROR gamma transcriptional activity | AID 2546, 2010 | Potency, µM (highest dose often 53.6 µM), for the others: at the highest dose activity, negative = inhibition, hits mostly inhibitors | Drosophila S2 Gal4-VP16 UAS-luciferase, luminescence, 20 h | 310,000 compounds, 3.5% hits;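 also: Gal4-VP16 expression switched on by copper sulfate through the metallothionein promoter; nearly all actives have a fitted effect of over 50% in size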
* marks the source's active call; other numbers are inactive results; u = inconclusive; x = no result given; [ ] = remark or other dose. Calls follow the shape of the dose curve; as a rule, active = well fitted curve in the direction sought with a large enough effect; inconclusive = small, poorly fitted or top-dose-only effect, or another doubt; inactive = no such curve, though single readings can be large; an effect the other way counts as inactive or inconclusive. % is scaled to controls: 0 for no effect and ±100 for the full control effect; potency is read from the fitted curve at half-maximal effect.

SMILES | TDP1 cell noCPT | TDP1 inh | DT40 TDP1 CPT | RORgamma inh | VP16 counter
O=C(O)CSc1ncnc2sc3c(c12)CCC3 | u | x | u | -26% | u
Cn1nnnc1SCC(=O)N1N=C(c2ccc(Cl)cc2)CC1c1ccco1 (stereo not drawn) | 16µM* | 3% | 21µM* | x | x
CCOC(=O)C1(C)C=C(Nc2ccc(Br)cc2)C(=O)N1c1ccccc1 (stereo not drawn) | -14% | x | u | x | x
CCN(CC)S(=O)(=O)c1cccc(NC(=O)c2ccc(Sc3nncn3C)c([N+](=O)[O-])c2)c1 | 23µM* | 0% | 16µM* | 13% | -5%
CN(Cc1ccccc1)C(=O)CSc1c2c(nc3ccc(Cl)cc13)CCCC2 | 16µM* | 2% | u | x | x
CC(=O)NC(CC(=O)OCC(=O)N1c2ccccc2NC(=O)C1(C)C)c1ccccc1 (stereo not drawn) | 0% | 1% | -4% | x | x
Cc1ccc(C)c(NC(=O)c2ccccc2O)c1 | 9.2µM* | 6% | 8.2µM* | u | u
O=c1c2ccccc2nc(/C=C/c2cccc3ccccc23)n1-c1ccc(F)cc1F | u | -10% | 23µM* | x | x
CCSc1nsc(NC(=O)Nc2ccccc2Cl)n1 | 15µM* | x | u | x | x
COC(=O)[C@H](Cc1ccccc1)NC(=O)NCCc1ccc(F)cc1 | -25% | x | -1% | 11% | 8%
Cc1cc(/C=C2\SC(=O)N(C)C2=O)c(C)n1-c1ccc(O)cc1 | 21µM* | x | u | 19% | -27%
COc1ccc(C[C@H]2CN3C(=NC[C@@H]3Cc3ccc(O)cc3)N2C[C@H](C)NC(=O)CCC2CCCCC2)cc1 | 16µM* | x | 8.2µM* | 10% | 2%
Cc1ccc2nc(-c3cccnc3)cc(C(=O)Nc3ccccc3[N+](=O)[O-])c2c1 | u | 1% | u | -2% | u
COc1ccc(-c2noc(CCC(=O)N3CCN(c4ccccc4OC)CC3)n2)cc1 | 21µM* | 1%[56.1 µM] | u | x | x
CCN(CC(=O)NCc1cccs1)C(=O)/C=C/c1ccc(F)cc1 | -20% | x | 0% | x | x
Cc1cc(C(=O)CSc2nn3c(=O)c(C(C)(C)C)nnc3s2)c(C)n1C1CC1 | u | 5% | u | -1% | -9%
Cc1ccc2c(CSc3nc4ccccc4c(=O)n3CCCO)cc(=O)oc2c1C | 23µM* | 5% | u | -4% | -26%
COc1ccccc1C(=O)NCCc1csc(-c2ccc(C(F)(F)F)cc2)n1 | u | 1% | u | x | x
CN(C)CCCNC(=O)c1cc(Br)ccc1O | -4% | -3% | 7% | 2% | 8%
CCN(CC)C(=O)CSc1nc2c(sc(=S)n2-c2ccccc2)c(=O)n1-c1ccccc1OC | u | x | 9.2µM* | 26% | -8%
Cc1ccccc1Oc1ccc2c(c1)[C@@H]1C[C@H]3[C@@H](C(=O)N1CC2)[C@H](C)ON3C | 23µM* | x | 16µM* | x | x
CCCC(=O)NCCc1nc2ccccc2n1Cc1c(F)cccc1Cl | 15µM* | 6% | 21µM* | x | x
CCCC(=O)NC(=S)Nc1cccc2c(O)cccc12 | -27% | 8% | -12% | 13µM* | u
CCS(=O)(=O)NCC(c1cccnc1)N1CCN(c2ccc(OC)cc2)CC1 (stereo not drawn) | 3% | 0% | 1% | 12% | -5%
